# AMA1-RON2 inh: AMA1-RON2 (P. falciparum) interaction inhibition. Potency, µM (doses to about 58.2 µM), inactives show top-dose activity change, negative = inhibition, most hits filed as inhibitors. AlphaScreen AMA1-biotinylated RON2 peptide binding. 0.2% of 360,000 active;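 further: 0% = vehicle wells and -100% = peptide control; nearly all actives have a fitted effect of over 45% in size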
#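 AMA1 (3D7) with his tag at 25 nM final met compounds first, then biotinylated RON2 peptide at 25 nM; detection used donor plus acceptor beads, 10 µg/mL apiece, read by AlphaScreen after 30 min at room temperature.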
# Pf growth 96h: inhibits malaria parasite growth, 96 h | P. falciparum luciferase reporter growth, 96 h | Potency, µM (top dose mostly 28.7 µM), inactives show at the highest dose activity change, negative = inhibition, most hits filed as inhibitors | 6.9% of 320,000 active | AID 504834
#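 P. falciparum expressing integrated firefly luciferase, in erythrocytes at 2% hematocrit, 0.05% parasitemia, incubated with compounds 96 h at 37 C, 5% CO2. Growth inhibition read as loss of luminescence; two-generation exposure targets delayed-death apicoplast inhibitors.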
# Pf growth 48h: inhibits P. falciparum growth in the first generation, 48 h. P. falciparum luciferase growth in erythrocytes, 48 h. Potency, µM (series often up to 28.7 µM), for inactives: at the top dose activity change, negative = inhibition, usual class: inhibitors. 5.9% of 310,000 active. AID 504832
#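 Erythrocytes infected with P. falciparum carrying an integrated firefly luciferase reporter (2% hematocrit, 0.1% parasitemia final) were exposed to compounds in RPMI 1640 with 0.5% Albumax at 37 C, 5% CO2. Growth inhibition was scored as reduced luminescence.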
# AmpC detergent: inhibitors of E. coli AmpC beta-lactamase with detergent; AmpC hydrolysis of nitrocefin, absorbance 480 nm, 0.01% Triton; Potency, µM (highest dose often 114 µM), for inactives: top-dose activity change, negative = inhibition, hits mostly inhibitors; 0.041% of 370,000 active; AID 485294;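 further: 0% = no-compound wells and -100% = no-enzyme wells; nearly all actives have a fitted effect of over 25% in size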
# Target sequence (P00811 whole entry, looked up): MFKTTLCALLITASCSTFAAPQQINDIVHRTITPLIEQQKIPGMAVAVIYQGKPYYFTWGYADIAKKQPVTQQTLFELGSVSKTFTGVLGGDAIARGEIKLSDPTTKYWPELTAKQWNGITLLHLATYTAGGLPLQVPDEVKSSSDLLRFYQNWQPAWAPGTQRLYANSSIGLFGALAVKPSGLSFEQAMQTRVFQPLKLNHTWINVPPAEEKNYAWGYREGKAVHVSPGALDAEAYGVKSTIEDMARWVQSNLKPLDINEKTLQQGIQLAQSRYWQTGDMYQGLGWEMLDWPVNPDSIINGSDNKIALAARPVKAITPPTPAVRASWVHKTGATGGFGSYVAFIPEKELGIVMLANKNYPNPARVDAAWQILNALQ
#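 20 mM phosphate pH 7.0 + 0.01% (detergent screen) or 0.0001% Triton X-100; 5.3 nM AmpC reagent; cpd preinc 15 min RT; nitrocefin (800 uM stock) to start; A480 q20 s × 4 min; Activity was normalised to no-enzyme and no-compound control wells.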
# HCV inh: inhibitors of hepatitis C virus infection | Potency, µM (doses to about 41.8 µM), without a hit: at the top dose activity change, negative = inhibition, usual class: inhibitors | Huh7.5.1 HCVcc-Cre infection, luciferase reporter, 44 h | 3.4% of 340,000 active
#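 After 44 h co-culture of compound, cells and HCVcc-Cre (~0.5 moi), substrate is added for 15 min at room temperature and luciferase measured over 15 sec. Cells were seeded at 1,000/well and pre-cultured 4 h.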
# AmpC no deterg: AmpC beta-lactamase inhibition without detergent; AID 485341; P00811; Potency, µM (series often up to 57.1 µM), for the others: at the highest dose activity change, negative = inhibition, most hits filed as inhibitors; 0.52% of 330,000 active; AmpC nitrocefin hydrolysis, absorbance 480 nm, 0.0001% Triton;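 further: plate controls were no compound for no effect and no enzyme for full effect; nearly all actives have a fitted effect of over 20% in size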
#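 20 mM phosphate pH 7.0 + 0.01% (detergent screen) or 0.0001% Triton X-100; 5.3 nM AmpC reagent; cpd preinc 15 min RT; nitrocefin (800 uM stock) to start; A480 q20 s × 4 min; Activity was normalised to no-enzyme and no-compound control wells.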
# Starred values were filed as active, the others as inactive; ? = inconclusive; / = no result given; [ ] = remark or other dose. Compounds with a hit are over-represented: about 11% of the library has one in this group of screens. The call rests on the fitted dose curve; in most records, active means well fitted curve in the direction sought with a large enough effect; inconclusive means small, poorly fitted or top-dose-only effect, or another doubt; inactive means no such curve, though single readings can be large; an effect the other way counts as inactive or inconclusive. Unless noted, on the % scale 0 is the no-effect control and ±100 the full control effect; potency means the concentration at half of the fitted maximal effect.
SMILES,AMA1-RON2 inh,Pf growth 96h,Pf growth 48h,AmpC detergent,HCV inh,AmpC no deterg
Cc1c(NC(=O)c2cccc(S(=O)(=O)N3CCOCC3)c2)c(=O)n(-c2ccccc2)n1C,-1%,8.3µM*,-3%,0%,15%,-11%
CCN(CCN(C)C)C(=O)C1CCN(S(=O)(=O)c2c(C)noc2/C=C/c2ccccc2F)CC1,6%,-14%,9.3µM*,2%,?,207%
CN(C)CC(=O)c1c(N)n(Cc2ccccc2)c(=O)n(C)c1=O,7%,7%,3%,-1%,7%,-22%
CCOC(=O)C(CC)n1nc(C)c2c(C)n(-c3ccc(C)cc3)nc2c1=O (configuration not stated),/,/,/,0%,/,/
CCN(CC(=O)Nc1ccc(S(=O)(=O)N2CCCC2)cc1)Cc1ccccc1,-2%,?,13µM*,?,-16%,-4%
Cc1cc(F)ccc1NC(=O)C1CSC2(C)CCC(=O)N12 (configuration not stated),-2%,5%,7%,?,27%,-8%
CCc1ccc(Nc2nc(N3CCOCC3)nc(N3CCOCC3)n2)cc1,-6%,9.3µM*,-26%,-7%,?,12%
N#CC(C#N)=C(N)/C(C#N)=C/c1cc(O)c(O)c(O)c1,0%,9.3µM*,12µM*,-11%,-1%,-16%
CCOC(=O)c1cccc(Nc2nc(C)cc(C)n2)c1,9%,-14%,25%,-13%,?,-6%
O=c1[nH]c2ccc(NCc3ccc(-c4cccc(Cl)c4)o3)cc2[nH]1,/,/,/,-5%,/,/
CCOC(=O)c1c(NC(=O)CCCOc2ccc(C)cc2)sc2c1CCC(C)C2 (configuration not stated),/,/,/,8%,/,/
Cc1csc(SCC(=O)c2cc(C)n(Cc3cccs3)c2C)n1,32%,/,144%,-8%,10µM*,-20%
CCOC(=O)/C(=C\Nc1ccc(OC(F)(F)F)cc1)Sc1ncc(C(F)(F)F)cc1Cl,-1%,/,2.1µM*,1%,-10%,-10%
Cc1cccc(NC(=O)Cn2nnc(C(=O)NCc3cccs3)c2N)c1,/,/,/,1%,/,/
O=c1c2c3c(sc2[nH]c(=S)n1Cc1ccco1)CCC3,109%,46%,53%,3%,9%,20µM*
Nc1cc(Cl)ccc1N1CCCCCC1,-6%,-125%[5.75 µM],2.6µM*,-11%,11%,-9%
COCCCNc1oc(COc2ccc(Cl)cc2Cl)nc1C#N,-6%,13µM*,/,-9%,-9%,91%
CCN(CCNC(=O)C1CCCN(Cc2nc(-c3ccc(OC)cc3)oc2C)C1)c1ccccc1 (configuration not stated),?,-7%,5.2µM*,1%,?,188%
CCCCCCn1c(=O)c(F)cn(Cc2ccc(OC)c([N+](=O)[O-])c2)c1=O,-9%,?,?,2%,-12%,0.14µM*
O=C(CSc1nc2c([nH]c3ccccc32)c(=O)n1-c1ccccc1)Nc1ccc(Cl)c(Cl)c1,/,/,/,7%,/,/
CC[n+]1ccc(C[n+]2ccccc2)c2ccccc21,-4%[11.6 µM],-22%,?,32µM*,5%,?
c1ccc(OCCN2CCNCC2)cc1,0%,/,/,/,-8%,/
C=CCn1c(C)cc(C(=O)CSc2nnc(NCc3ccccc3)s2)c1C,-28%,?,-17%,-1%,?,-15%
CCOc1ccc(CCNC(=O)COC(=O)Cc2ccc(F)cc2)cc1OCC,-18%,?,?,-5%,22%,47%
c1ccc(C2=NC(c3ccccc3)CC2)cc1 (configuration not stated),7%,/,/,/,/,/

# From PubChem BioAssay
